Measurements as given in PubChem BioAssay (NCI).
Values joined by “and” are separate entries in the source; they are usually repeats but may differ in a detail not shown here. Identical values can stand only once. The panel holds about 83,000 compounds, 20% with a hit somewhere; the sample as a whole holds those more often.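 Percent growth is the endpoint: 0 to 100 indicates growth inhibition (40 means 60% inhibition), 0 means no net growth, and negative values indicate cell death.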 Unmarked numbers belong to inactive results. Active and inactive are the calls of the source. The calls were made as follows: active = growth percent below 10; inactive = the rest.

What follows are compounds tested on MDA-MB-468 breast (assay: NCI-60 one-dose screen, 48 h (100 = growth as untreated, 0 = no growth, -100 = all killed)). Conditions: 10 µM unless noted.

Question: How did the growth turn out when `O=C1CC(c2ccc3c(c2)OCO3)Nc2cc3c(cc21)OCO3` (stereo not given) was run?
Answer: -11.3% (active)

Question: For `Cn1c(=O)c2[nH]c(CCCCCCCCc3nc4ccccc4[nH]3)nc2n(C)c1=O`, which growth is on record?
Answer: 10.7% and 21.7%

Question: Which growth does the source give for `O=C(O)c1ccnc(Br)c1` here?
Answer: 91.1%

Question: Which growth does the source give for `CCCCCCCCCCCCNC(=S)N/N=C/c1ccccc1O` here?
Answer: 53.1%

Question: `Cn1cc(-c2ncnc3ccc(-c4cnc(Cl)c(NS(C)(=O)=O)c4)cc23)c2ccccc21` was tested. Which growth did it give?
Answer: -1.16% (active)

Question: `C=C1C(=O)O[C@H]2[C@H]1CC/C(COC(=O)NCc1c[nH]c3ccc(Br)cc13)=C\CC[C@@]1(C)O[C@@H]21` was tested. Which growth did it give?
Answer: -58% (active)

Question: How did the growth turn out when `Fc1cc2[nH]ncc2c2c3c(c(-c4cn[nH]c4)nc12)CCCC3` was run?
Answer: -22.4% (active)

Question: Which growth does the source give for `Cc1cccc(C)c1N1C(c2ccccc2)=NNC12C=CC(=O)c1c(O)cccc12` (stereo not given) here?
Answer: 85.1%

Question: For `S=C1SCN(Cc2ccccc2)CN1Cc1ccco1`, which growth is on record?
Answer: 31.9%

Question: With `CC(C)(C)c1ccc2oc(=O)n(SC(Cl)(Cl)Cl)c2c1` as the compound, how does the growth read?
Answer: 126%

Question: How did the growth turn out when `CCN(CC)CCCNc1nc2ccccc2c2c(=O)c3cc(Cl)ccc3sc12` was run?
Answer: 54.5%

Question: For `C/C(=N\Nc1ccc2ccccc2n1)c1ccccn1`, which growth is on record?
Answer: -36.1% (active)

Question: How did the growth turn out when `CN1CCN(c2ccc(N3Cc4ccccc4OC4=C3C(=O)c3c(O)ccc(O)c3C4=O)cn2)CC1` was run?
Answer: -60.1% (active)

Question: `c1ccc(-c2c(-c3ccccc3)[n+](Cc3ccc4ccccc4c3)c(-c3cccc4ccccc34)n2Cc2ccc3ccccc3c2)cc1` was tested. Which growth did it give?
Answer: -62.3% (active)

Question: For `CNC(=O)c1cc(Oc2ccc3nc(NC(=O)NC(C)C)sc3c2)ccn1`, which growth is on record?
Answer: 34.3%

Question: Which growth does the source give for `O=C1CC(c2ccc3c(c2)OCO3)Nc2ccccc21` (stereo not given) here?
Answer: 2.73% (active)

Question: Which growth does the source give for `O=C1C=CC(=O)N1c1cccc(N2C(=O)C=CC2=O)c1` here?
Answer: 51.5%

Question: How did the growth turn out when `O=C1C2=C(C(=O)c3ccccc31)C(O)(S(=O)(=O)O)C(O)(S(=O)(=O)O)C1N=CC=CC21` (stereo not given) was run?
Answer: 18.4%

Question: With `CS(=O)(=O)Nc1ccc(OCc2nnc(-c3ccc(Cl)cc3)o2)c(F)c1` as the compound, how does the growth read?
Answer: 86.8%

Question: Which growth does the source give for `C#C[C@]1(O)CC[C@H]2[C@@H]3CC=C4c5sc(Nc6cc(C)cc(C)c6)nc5CC[C@]4(C)[C@H]3CC[C@@]21C` here?
Answer: -11.3% (active)

Question: Which growth does the source give for `CN1CCN(Cc2ccc(NC(=O)c3ccc(C#Cc4c(N)ncc5ccc(F)cc45)cc3)cc2C(F)(F)F)CC1` here?
Answer: -73.6% (active)

Question: With `CCCCC(=O)c1ccco1` as the compound, how does the growth read?
Answer: 95.1%

Question: `COc1cccc(-c2nn(-c3ccccc3)cc2-c2ccnc(NCCNC(=O)Nc3ccccc3)c2)c1` was tested. Which growth did it give?
Answer: 49.7%

Question: With `C=CCOc1ccc(Cl)cc1Cl` as the compound, how does the growth read?
Answer: 111%

Question: With `CC(C)Oc1nc2c(c(=O)n(C)c(=O)n2C)n1C` as the compound, how does the growth read?
Answer: 109%

Question: For `O=C(NNC(=O)c1cccc(Cl)c1)c1ccccc1`, which growth is on record?
Answer: 94.4%

Question: With `COc1ccc2c(c1)OC1=C(C(=O)OC1)C2c1cc(OC)c(OC)c(OC)c1` (stereo not given) as the compound, how does the growth read?
Answer: -5.94% (active)

Question: How did the growth turn out when `COc1ccc(C(=S)c2cc(OC)c(OC)c(OC)c2)cc1OC(=O)CCl` was run?
Answer: 47.5%

Question: For `C[C@@H](Nc1cc(F)cc(F)c1)c1cc(C(=O)N(C)C)cc2c(=O)cc(N3CCOCC3)oc12`, which growth is on record?
Answer: 12.6%

Question: `CCN(CC)S(=O)(=O)c1cccc([N+](=O)[O-])c1` was tested. Which growth did it give?
Answer: 91.4%

Question: Which growth does the source give for `COC(=O)/C=C1\SC(=Nc2cccc(OC)c2)N(CCc2c[nH]c3ccccc23)C1=O` here?
Answer: 64%

Question: `Fc1cc(C2=NNC(c3ccc[nH]3)C2)ccc1-n1ccc(C(F)(F)F)n1` (stereo not given) was tested. Which growth did it give?
Answer: 89.7%

Question: With `C=C1C(=O)O[C@H]2[C@H]1CC/C(COC(=O)c1ccc3ccccc3c1)=C\CC[C@@]1(C)O[C@@H]21` as the compound, how does the growth read?
Answer: -57.9% (active)

Question: With `CCOC(=O)CSc1nc2sc3c(c2c(=O)n1-c1ccccc1)CCCCC3` as the compound, how does the growth read?
Answer: 122%

Question: For `COc1cc(-c2nn(-c3ccc(NC(=O)c4ccc(Cl)c(C(F)(F)F)c4)cc3)cc2-c2ccncc2)ccc1Cl`, which growth is on record?
Answer: 26%

Question: With `CC1(C)CCCN1CCCN1c2ccccc2Sc2ccc(Cl)cc21` as the compound, how does the growth read?
Answer: 37.6%

Question: Which growth does the source give for `COc1ccc(-c2cc(-c3ccc(Cl)cc3)nc(SCCCCCCC(=O)NO)n2)cc1` here?
Answer: 12.7%

Question: Which growth does the source give for `CC[C@@]1(OC(=O)CN(C)C)C(=O)OCc2c1cc1n(c2=O)Cc2cc3c(N)cccc3nc2-1` here?
Answer: -66.4% (active)

Question: With `O=C(CCc1nnc(SCc2ccccc2)s1)c1nc2ccccc2[nH]1` as the compound, how does the growth read?
Answer: 103%

Question: With `O=S(=O)(Nc1ccc(Br)cc1)c1ccc(-c2cnc(C3CC3)o2)cc1` as the compound, how does the growth read?
Answer: -12.4% (active)
